# Assay results from PubChem BioAssay.
# Where “and” joins values, the source holds several entries; their conditions need not be identical. Equal values may be shown once. Calls of active or inactive are those of the source.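 The calls were made as follows, unless noted: active = compound raises GLP1 secretion from the human gut endocrine cells, with no numeric limit stated; inactive = the rest.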
# Tests used:
# [1] = P. berghei load reduction in hepatocytes – cell-based, HepG2, luciferase luminescence, HepG2 viability, primary screen (AID 624349; in the data active = parasite load remaining mostly below about 12%, no sharp cut-off; inactive = mostly above about 10%;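 also: 100% = mean of DMSO negative control wells on the same plate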); conditions: P. berghei liver stage in HepG2, luciferase luminescence, concentration not given here; parasite load remaining: stronger effect = lower value; viability: measured here: HepG2 viability without parasites
# [2] = Wnt pathway potentiators raising nuclear beta-catenin – imaging, WNT3A-conditioned medium, mouse C2C12, NPC library, primary screen (AID 1117326; in the data active = nuclear beta-catenin stimulation mostly above about 4.2%, no sharp cut-off; inactive = mostly below about 10%); conditions: stronger effect = higher value
# [3] = stimulators of insulin release from INS-1E, primary screen, cell-based, 5 mM glucose, NPC library (AID 1117329;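 active = compound raises insulin release from rat beta cells at 5 mM glucose, no numeric limit stated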); conditions: rat INS-1E insulin secretion, at 10 µM, stronger effect = higher value
# [4] = growth inhibition of GSK3B-pretreated HCT116 cells – cell-based, CellTiter-Glo, 0.2 to 20 µM (AID 1117336;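 active = compounds lowering colon cancer cell viability after pretreatment blocking the GSK3B kinase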); conditions: HCT116 viability after GSK3B inhibitor, at 20 µM, stronger effect = higher value
# [5] = inhibition of endothelial tube formation, primary screen, imaging, VEGF stimulated, CD31 staining, tube area, NPC library (AID 1117340;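 active = compound that reduces growth-factor-driven endothelial tube area in a mixed cell culture, no cutoff stated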); conditions: VEGF-stimulated ADSC/ECFC co-culture, at 10 µM, stronger effect = higher value
# [6] = GLP1 release stimulators, primary, NCI-H716, NPC library (AID 1117341); conditions: NCI-H716 cells, at 10 µM, stronger effect = higher value
# [7] = HCT116 colon cancer cell growth inhibition, primary screen, CellTiter-Glo luminescence, NPC library (AID 1117342;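 active = compounds that lower survival of HCT116 colon cancer cells in the luminescence readout, no numeric limit stated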); conditions: at 20 µM (top of the series)
# [8] = reduced SW480 viability measured with CellTiter-Glo, NPC library, primary (AID 1117343;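 active = compounds that lower viability of the colon cancer cells in the luminescence readout, with no numeric limit stated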); conditions: CellTiter-Glo luminescence; at 20 µM (top of the series)
# [9] = NPC library primary testing for decreased DLD-1 cell viability via CellTiter-Glo (AID 1117346;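 active = compounds that lower survival of DLD-1 colon cancer cells in the luminescence readout, no cutoff given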); conditions: DLD-1 viability, CellTiter-Glo luminescence; at 20 µM (top of the series)
# [10] = viability loss with induced miR-34 in A549 – imaging, A549 dox-inducible miR-34, nuclei and caspase counts, primary screen (AID 1347080;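 active = compounds whose cell count with miR-34 switched on is under 0.7 times the count with it off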); conditions: A549 miR-34 inducible, Hoechst nuclei count, 48 h
# [11] = galactose survival enhancers in mitochondrial complex I cybrids – cell-based, galactose medium, ATP luminescence, primary screen (AID 1645843;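 active = z-score of at least 1.8 in each of two replicates, scored against plate mean and spread of sample wells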;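 also: positive z means more ATP and so rescue of galactose-driven cybrid death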); conditions: complex I mutant cybrid cells, 72 h, stronger effect = higher value
# [12] = EMT-state selective cytotoxicity in co-culture – imaging, PC-3E GFP, TEM4-18 mCherry, primary screen (AID 1345086;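 active = compounds killing one labelled cell type while sparing the other, by normalised counts and ratio limits, not self-fluorescent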;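 as to all read-outs here: cells exposed to compound for 72 h before imaging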;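 as to red/green cell ratio (normalised): normalised mesenchymal count divided by normalised epithelial count so high means epithelial killing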); conditions: PC-3E GFP / TEM4-18 mCherry co-culture, imaging cell counts, at 1 µM; for red/green cell ratio (normalised): actives lie on both sides
# [13] = MELAS cybrid and Rieske KO viability enhancers – cell-based, MELAS cybrids, Rieske KO mouse fibroblasts, CellTiter-Glo, primary screen (AID 1508586;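 active = mean z-score across replicates of 1.96 or higher in either the MELAS or the Rieske mutant cell line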;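 also: z relative to plate mean and SD of compound and empty wells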); conditions: low glucose
# [14] = molecular target: NAD(+) hydrolase SARM1 (Homo sapiens) (UniProt Q6SZW1); experiment: blocking NAD cleavage by SARM1 SAM-TIR – cell lysate, NAD-Glo luminescence (AID 1508614;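 active = compound whose remaining NAD level is above about 45 nM, limit read from the data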;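 also: higher remaining NAD means stronger inhibition of SARM1 NADase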); conditions: SAM-TIR HEK293T lysate NADase, at 1 µM, stronger effect = higher value
# [15] = molecular target: Mitogen-activated protein kinase 7 (Homo sapiens) (UniProt Q13164); experiment: Gal4-ERK5 driven luciferase induction – cell-based, HTS, primary screen (AID 1508626;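 active = luciferase signal above three times the same-plate solvent-only control wells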;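 also: luciferase driven by Gal4-ERK5 fusion binding five Gal4 sites before minimal TATA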); conditions: HeLa Gal4-ERK5 transactivation, 18 h, at 5 µM, stronger effect = higher value
# [16] = measured here: relative caspase fold change +Dox/-Dox
# [17] = measured here: total cells with miR-34 induction, stronger effect = lower value
# [18] = measured here: total cells without miR-34 induction
# [19] = measured here: epithelial PC-3E GFP cell survival
# [20] = measured here: mesenchymal TEM4-18 mCherry cell survival
# [21] = MELAS cybrid survival, CellTiter-Glo 48 h, stronger effect = higher value
# [22] = Rieske KO mouse fibroblast survival, CellTiter-Glo 72 h
# Chain of NAD(+) hydrolase SARM1 (Homo sapiens) (Q6SZW1 whole entry, looked up, the tested form may be a part): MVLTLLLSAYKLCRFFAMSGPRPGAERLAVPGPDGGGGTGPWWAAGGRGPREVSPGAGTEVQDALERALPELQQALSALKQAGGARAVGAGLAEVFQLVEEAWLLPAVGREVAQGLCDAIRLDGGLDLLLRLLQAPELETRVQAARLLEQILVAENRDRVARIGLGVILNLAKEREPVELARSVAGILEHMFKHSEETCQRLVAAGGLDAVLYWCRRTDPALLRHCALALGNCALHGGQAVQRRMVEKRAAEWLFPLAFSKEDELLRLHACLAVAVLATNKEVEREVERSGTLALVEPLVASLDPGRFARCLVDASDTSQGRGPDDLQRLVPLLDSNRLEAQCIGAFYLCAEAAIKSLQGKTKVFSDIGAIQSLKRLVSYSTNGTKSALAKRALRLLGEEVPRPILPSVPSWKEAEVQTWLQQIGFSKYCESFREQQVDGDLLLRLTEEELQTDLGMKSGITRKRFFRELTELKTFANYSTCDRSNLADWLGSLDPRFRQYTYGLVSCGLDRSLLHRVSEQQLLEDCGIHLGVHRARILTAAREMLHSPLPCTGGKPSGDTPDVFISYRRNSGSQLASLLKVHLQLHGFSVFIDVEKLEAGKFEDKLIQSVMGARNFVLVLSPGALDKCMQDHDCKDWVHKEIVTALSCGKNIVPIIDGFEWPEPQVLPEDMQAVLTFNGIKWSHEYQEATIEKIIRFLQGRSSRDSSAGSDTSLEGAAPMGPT
# Chain of Mitogen-activated protein kinase 7 (Homo sapiens) (Q13164 whole entry, looked up, the tested form may be a part): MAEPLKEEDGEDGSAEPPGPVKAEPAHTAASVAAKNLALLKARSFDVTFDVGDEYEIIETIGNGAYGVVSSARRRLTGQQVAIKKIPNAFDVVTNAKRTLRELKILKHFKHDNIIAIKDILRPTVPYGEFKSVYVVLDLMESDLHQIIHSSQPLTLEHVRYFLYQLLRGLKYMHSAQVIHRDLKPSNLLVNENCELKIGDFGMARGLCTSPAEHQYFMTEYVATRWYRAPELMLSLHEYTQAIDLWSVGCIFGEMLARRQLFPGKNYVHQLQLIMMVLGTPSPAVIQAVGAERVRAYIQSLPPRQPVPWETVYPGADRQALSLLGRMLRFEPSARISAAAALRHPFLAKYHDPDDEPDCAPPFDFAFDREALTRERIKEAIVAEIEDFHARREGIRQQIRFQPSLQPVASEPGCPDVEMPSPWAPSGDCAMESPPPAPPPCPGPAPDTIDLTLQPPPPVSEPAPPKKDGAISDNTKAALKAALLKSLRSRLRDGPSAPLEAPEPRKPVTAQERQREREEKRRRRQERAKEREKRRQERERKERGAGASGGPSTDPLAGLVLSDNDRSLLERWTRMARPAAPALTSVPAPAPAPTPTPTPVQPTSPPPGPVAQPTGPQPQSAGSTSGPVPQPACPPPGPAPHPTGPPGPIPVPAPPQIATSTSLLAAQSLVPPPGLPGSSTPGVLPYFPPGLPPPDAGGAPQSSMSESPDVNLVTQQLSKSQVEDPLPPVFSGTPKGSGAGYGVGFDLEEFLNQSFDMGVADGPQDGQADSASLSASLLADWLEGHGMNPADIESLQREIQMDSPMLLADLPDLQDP
smiles,measurement,setting,value
CCN(CC)CCOC(=O)C(O)(c1ccccc1)c1ccccc1,parasite load remaining,[1],103% (inactive)
same,viability,[1],95.8%
same,nuclear beta-catenin stimulation,[2]; at 10 µM,-0.3% (inactive)
same,nuclear beta-catenin stimulation,"[2]; stimulation, at 2 µM",-1.2%
same,insulin secretion stimulation,[3],4% (inactive)
same,viability decrease,[4],-5.8% (inactive)
same,tube area decrease,[5],-5.7% (inactive)
same,GLP1 secretion stimulation,[6],1% (inactive)
same,inhibition of viability,[7],1.8% (inactive)
same,viability decrease (inhibition),[8],-15.1% (inactive)
same,viability decrease (inhibition),[9],2.6% (inactive)
same,fold change,[10]; stronger effect = lower value,1.01 (inactive)
same,fold change,[10]; [16],1.6
same,cell count,[10]; [17],10200
same,cell count,[10]; [18],10100
same,z-score,[11],0.79 (inactive)
O=C1C2CC=CCC2C(=O)N1SC(Cl)(Cl)Cl (stereo not given),nuclear beta-catenin stimulation,[2]; at 10 µM,14.9% (active)
same,nuclear beta-catenin stimulation,"[2]; stimulation, at 2 µM",44.5%
same,insulin secretion stimulation,[3],0.6% (inactive)
same,viability decrease,[4],98.9% (active)
same,tube area decrease,[5],108% (active)
same,GLP1 secretion stimulation,[6],0.3% (inactive)
same,inhibition of viability,[7],99.3% (active)
same,viability decrease (inhibition),[8],102% (active)
same,viability decrease (inhibition),[9],102% (active)
same,red/green cell ratio (normalised),"[12]; counts scaled to control wells, 1 = unselective",1.09 (inactive)
same,normalised cell number,[12]; [19],1.03
same,normalised cell number,[12]; [20],1.13
c1ccc2c(c1)Nc1ccccc1S2,parasite load remaining,[1],39.8% (inactive)
same,viability,[1],65.3%
same,nuclear beta-catenin stimulation,[2]; at 10 µM,-1.5% (inactive)
same,nuclear beta-catenin stimulation,"[2]; stimulation, at 2 µM",-0.5%
same,insulin secretion stimulation,[3],1% (inactive)
same,viability decrease,[4],77.7% (active)
same,tube area decrease,[5],-18.6% (inactive)
same,GLP1 secretion stimulation,[6],-2.4% (inactive)
same,inhibition of viability,[7],48.1% (inactive)
same,viability decrease (inhibition),[8],60% (active)
same,viability decrease (inhibition),[9],38% (active)
same,red/green cell ratio (normalised),[12],0.84 (inactive)
same,normalised cell number,[12]; [19],0.93
same,normalised cell number,[12]; [20],0.78
same,fold change,[10]; stronger effect = lower value,0.885 (inactive) and 0.762 (inactive)
same,fold change,[10]; [16],1.16 and 2.24
same,cell count,[10]; [17],8220 and 7990
same,cell count,[10]; [18],9300 and 10500
same,z-score,[13]; [21],-0.376 (inactive) and 0.48 (inactive)
same,z-score,[13]; [22],-0.33 and 0.378
same,remaining NAD,[14],10 nM (inactive)
same,z-score,[11],-0.355 (inactive)
NC1=NC(=O)C(c2ccccc2)O1 (stereo not given),parasite load remaining,[1],109% (inactive)
same,viability,[1],79.6%
same,nuclear beta-catenin stimulation,[2]; at 10 µM,1% (inactive)
same,nuclear beta-catenin stimulation,"[2]; stimulation, at 2 µM",0.5%
same,insulin secretion stimulation,[3],-0.9% (inactive)
same,viability decrease,[4],-2.4% (inactive)
same,tube area decrease,[5],1.1% (inactive)
same,GLP1 secretion stimulation,[6],3.5% (inactive)
same,inhibition of viability,[7],-21.1% (inactive)
same,viability decrease (inhibition),[8],36.7% (inactive)
same,viability decrease (inhibition),[9],-5.1% (inactive)
same,fold change,[10]; stronger effect = lower value,0.967 (inactive)
same,fold change,[10]; [16],2.22
same,cell count,[10]; [17],9620
same,cell count,[10]; [18],9950
same,z-score,[11],0.395 (inactive)
COc1cccc([C@@]2(O)CCCC[C@@H]2CN(C)C)c1,nuclear beta-catenin stimulation,[2]; at 10 µM,4.3% (inactive)
same,nuclear beta-catenin stimulation,"[2]; stimulation, at 2 µM",1.4%
same,insulin secretion stimulation,[3],9.4% (inactive)
same,viability decrease,[4],34.1% (inactive)
same,tube area decrease,[5],-7.2% (inactive)
same,GLP1 secretion stimulation,[6],4.9% (inactive)
same,inhibition of viability,[7],30.7% (inactive)
same,viability decrease (inhibition),[8],75.1% (active)
same,viability decrease (inhibition),[9],20.8% (inactive)
same,fold change,[10]; stronger effect = lower value,0.937 (inactive)
same,fold change,[10]; [16],0.969
same,cell count,[10]; [17],10100
same,cell count,[10]; [18],10700
same,z-score,[13]; [21],0.879 (inactive) and 0.255 (inactive)
same,z-score,[13]; [22],0.166 and -0.539
same,remaining NAD,[14],10 nM (inactive)
same,luciferase signal,[15],40 AU (inactive)
same,z-score,[11],0.845 (inactive)
CN1C(=O)COc2c(C(=O)NC3CN4CCC3CC4)cc(Cl)cc21 (stereo not given),parasite load remaining,[1],118% (inactive)
same,viability,[1],75.1%
same,nuclear beta-catenin stimulation,[2]; at 10 µM,3.8% (inactive)
same,nuclear beta-catenin stimulation,"[2]; stimulation, at 2 µM",3.8%
same,insulin secretion stimulation,[3],1.3% (inactive)
same,viability decrease,[4],-9.5% (inactive)
same,tube area decrease,[5],-0.8% (inactive)
same,GLP1 secretion stimulation,[6],0% (inactive)
same,inhibition of viability,[7],5.23% (inactive)
same,viability decrease (inhibition),[8],18.3% (inactive)
same,viability decrease (inhibition),[9],-7.8% (inactive)
same,fold change,[10]; stronger effect = lower value,0.858 (inactive)
same,fold change,[10]; [16],1.27
same,cell count,[10]; [17],8690
same,cell count,[10]; [18],10100
same,z-score,[11],0.255 (inactive)
